# Measurements: PMC5540273 (PLoS ONE, 2017)
# Experiments:
# Settings in all cases: concentration: 1 μM, replicates: in singlicate; n = 1
# PKN1 = tested on: PKN1
# PKN2 = tested on: PKN2
# PLK1 = tested on: PLK1
# PLK2 = tested on: PLK2
# PLK3 = tested on: PLK3
# PLK4 = tested on: PLK4
# PRKCD = tested on: PRKCD
# PRKCE = tested on: PRKCE
# PRKCH = tested on: PRKCH
# PRKCI = tested on: PRKCI
# 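Note: KINOMEscan kinase panel screen.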
Structure (SMILES),%Inh (PKN1),%Inh (PKN2),%Inh (PLK1),%Inh (PLK2),%Inh (PLK3),%Inh (PLK4),%Inh (PRKCD),%Inh (PRKCE),%Inh (PRKCH),%Inh (PRKCI)
CCCc1ccc(S(=O)(=O)NC2CCN(c3ccnc(Nc4ccc(F)cc4)n3)C2)cc1 (stereo not drawn) [GSK1379715],7%,0%,0%,0%,0%,0%,0%,17%,11%,0%
Cc1cccc(-c2nc(-c3ccc(S(C)(=O)=O)cc3)sc2-c2ccnc(NCCc3ccccc3)c2)c1,6%,13%,0%,5%,0%,7%,8%,0%,14%,6%
O=C(Nc1ccccc1)Nc1cccc(Oc2ccc3nccn3n2)c1,0%,0%,33%,0%,0%,0%,16%,0%,0%,21%
Cl.Oc1ccc(-c2nc(-c3ccccc3)[nH]c2-c2ccncc2)cc1 [SB-428218],0%,0%,0%,0%,0%,0%,0%,33%,0%,12%
COc1ccc(CNC(=O)NC2CCN(c3ccnc(Nc4cc(OC)c(OC)c(OC)c4)n3)C2)cc1 (stereo not drawn) [GSK1379748],0%,0%,0%,0%,0%,19%,0%,14%,0%,30%
COc1ccccc1CNC(=O)c1cc(C(=O)c2ccccc2C)c[nH]1 [GSK364507],0%,0%,0%,0%,0%,100%,0%,1%,6%,3%
O=c1cc(N2CCOCC2)nc2n(Cc3cccc(Cl)c3Cl)ccn12 [GSK2286295],0%,0%,10%,0%,0%,0%,0%,0%,20%,48%
Cc1cccc(-c2cc(Nc3ccncc3)c3ccccc3n2)n1 [GSK223675],46%,0%,1%,0%,0%,2%,0%,0%,0%,17%
Cn1ccc2ncnc(Oc3cccc(C(=O)Nc4ccccc4)c3)c21,0%,0%,0%,0%,0%,2%,2%,0%,0%,0%
Cc1cccc(-c2nc(Nc3ccc4[nH]ncc4c3)c3ccccc3n2)n1 [GW857175],10%,0%,11%,12%,15%,8%,11%,0%,0%,33%
COc1cc2ncnc(Nc3ccc4nc(-c5ccccc5)[nH]c4c3)c2cc1OC.Cl [GW282450],0%,0%,9%,0%,0%,94.5%,14%,17%,0%,31%
Cc1cccc(-c2nc(C)cc(Nc3ccncc3)n2)n1 [GSK257997],0%,0%,5%,0%,0%,1%,15%,0%,5%,12%
Cn1cncc1-c1ccc2ncnc(Nc3ccc(OCc4ccccc4)cc3)c2c1 [GW320571],1%,0%,9%,0%,0%,0%,0%,14%,14%,32%
CC(=O)Nc1nc2cnc(Nc3cc(NC(=O)c4cccc(CCC#N)c4)ccc3C)nc2s1,12%,0%,0%,8%,14%,9%,8%,0%,0%,32%
CS(=O)(=O)c1ccc(-c2nc3n(c2-c2ccncc2)CCC3)cc1 [SKF-105942],8%,0%,0%,22%,0%,11%,0%,18%,1%,2%
Cc1cc(N2Cc3ccccc3C2)nc(Nc2ccc(S(=O)(=O)N3CCOCC3)cc2)n1.Cl [GSK1669917],0%,0%,0%,8%,0%,0%,0%,3%,10%,17%
Fc1cc(Cl)ccc1Nc1ccnc2cc(I)ccc12 [GW551191],17%,0%,0%,0%,0%,1%,0%,10%,2%,16%
CC(C)(C)c1ccc(C(=O)Nc2cn3cc(-c4cccnc4)ccc3n2)cc1,25%,22%,0%,16%,24%,15%,36%,4%,0%,26%
